Assay outcomes deposited in PubChem by National Center for Advancing Translational Sciences (NCATS).
HPGD block – inhibitors of human 15-hydroxyprostaglandin dehydrogenase (HPGD). AID 894. 4.3% of 150,000 active. Potency, µM, for the others: at the highest dose activity change, negative = inhibition, hits mostly inhibitors. P15428. purified HPGD, NADH fluorescence kinetic, PGE2 substrate; further: on the % scale 0 is the no-effect control and ±100 the full control effect
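20 nM HPGD preincubated 15 min at room temperature with compound in 50 mM Tris-HCl pH 8, 0.01% Tween 20. Started with 1 mM NAD+ and 30 uM prostaglandin E2; NADH fluorescence (360/450 nm) read 5 times over 30-s intervals, last minus first.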
LMNA splice mod – modulators of lamin A splicing. Potency, µM (titrated, usually from 46.1 µM), for inactives: at the highest dose ratio change, negative = inhibition, actives largely listed as inhibitors. 0.01% of 200,000 active. HeLa LMNA splicing GFP/RFP minigene ratio, 48 h; active means well fitted inhibition curve with a large enough effect in the signal ratio, with a control signal flat, not every such curve was filed as active; inconclusive means small, poorly fitted or top-dose-only effect, or effect the other way, or a change in a side signal; the % refers to the signal ratio; further: on the % scale 0 is the no-effect control and ±100 the full control effect
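S3 HeLa cells stably expressing lamin A-EGFP splicing minigene plus DsRed2, 600 cells/well, 48 h compound exposure at 37C. Laser-scanning cytometry; analysed as GFP (500-530 nm)/RFP (575-640 nm) total intensity ratio; 0.5% DMSO vehicle.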
JMJD2E inh – blocks human JMJD2E demethylase activity | B2RXH2 | JMJD2E catalytic domain, FDH-coupled NADH fluorescence (FDH is formaldehyde dehydrogenase) | Potency, µM (highest dose often 57.1 µM), for the others: top-dose activity change, negative = inhibition, actives largely listed as inhibitors | 1.6% of 230,000 active | AID 2147;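 further: 0% = wells with enzyme and -100% = buffer wells without enzyme; nearly all actives have a fitted effect of over 50% in size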
Target sequence (B2RXH2 1-337 limits assumed): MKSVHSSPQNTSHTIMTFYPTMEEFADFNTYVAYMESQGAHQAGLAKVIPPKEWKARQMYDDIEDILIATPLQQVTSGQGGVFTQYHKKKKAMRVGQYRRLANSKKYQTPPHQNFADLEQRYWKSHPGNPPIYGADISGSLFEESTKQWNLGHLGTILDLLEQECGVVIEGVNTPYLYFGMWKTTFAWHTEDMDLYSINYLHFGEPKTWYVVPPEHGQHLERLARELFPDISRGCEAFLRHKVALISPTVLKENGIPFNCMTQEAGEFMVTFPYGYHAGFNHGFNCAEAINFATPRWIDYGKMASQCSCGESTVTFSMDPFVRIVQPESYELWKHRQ
HttQ103 aggreg – reduces HttQ103-GFP aggregates in PC12 cells; 1.1% of 220,000 active; PC12 HttQ103-GFP aggregates, Acumen cytometry, 40 h; Potency, µM (titrated, usually from 46.1 µM), inactives show at the highest dose activity change, negative = inhibition, actives largely listed as inhibitors; active means well fitted curve in the direction sought with a large enough effect; inconclusive means small, poorly fitted or top-dose-only effect, or another doubt; inactive means no such curve, though single readings can be large; an effect the other way counts as inactive or inconclusive; further: on the % scale 0 is the no-effect control and ±100 the full control effect; nearly all actives have a fitted effect of over 60% in size
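Ecdysone-promoter PC12 model expressing HTT exon 1 Q103 fused to GFP, induced by tebufenozide at 100 nM final. Compounds titrated; aggregates sized 1–25 µm scored on a 488 nm laser cytometer.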
HTT cytoprotect – cytoprotection in Huntington HTT-Q103 PC12 cell model; Potency, µM (top dose mostly 56.4 µM), for the others: cytoprotection (ATP increase), most hits filed as activators; PC12 HTT-Q103 induced, cytoprotection, ATP luminescence, 40 h; 0.14% of 230,000 active; AID 1471; active means well fitted curve in the direction sought with a large enough effect; inconclusive means small, poorly fitted or top-dose-only effect, or another doubt; inactive means no such curve, though single readings can be large; an effect the other way counts as inactive or inconclusive; further: % of control where 0% means no effect; nearly all actives have a fitted effect of over 45% in size
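Readout: ATPlite luminescence (ATP level). Model: stable PC12, inducible Htt exon1 Q103-GFP. Inducer: tebufenozide, 100 nM final. Compounds: dose series. No G418 in medium.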
ALDH1A1 block – blocks purified human ALDH1A1 activity | Potency, µM (doses to about 75.3 µM), inactives show at the highest dose activity, negative = inhibition, usual class: inhibitors | Purified ALDH1A1, NADH fluorescence, propionaldehyde substrate | P00352 | 7.3% of 220,000 active | AID 1030;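 further: plate controls were no enzyme wells and a reference inhibitor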
Target sequence (P00352 whole entry, looked up): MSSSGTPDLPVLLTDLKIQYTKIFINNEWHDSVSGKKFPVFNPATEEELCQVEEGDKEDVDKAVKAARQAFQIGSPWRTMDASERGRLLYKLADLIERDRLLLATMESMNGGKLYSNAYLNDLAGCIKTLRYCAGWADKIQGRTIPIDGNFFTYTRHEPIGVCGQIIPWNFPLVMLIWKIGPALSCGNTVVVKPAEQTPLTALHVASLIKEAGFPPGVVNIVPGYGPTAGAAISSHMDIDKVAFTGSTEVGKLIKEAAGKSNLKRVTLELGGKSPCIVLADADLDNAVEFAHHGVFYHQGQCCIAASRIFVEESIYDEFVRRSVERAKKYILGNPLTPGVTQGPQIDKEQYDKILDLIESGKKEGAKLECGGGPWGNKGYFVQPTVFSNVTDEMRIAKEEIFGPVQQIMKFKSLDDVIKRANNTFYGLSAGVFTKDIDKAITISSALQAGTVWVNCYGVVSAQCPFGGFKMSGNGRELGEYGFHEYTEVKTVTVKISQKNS
Numbers without * were called inactive; ? = inconclusive; · = not tested or not shown; ! = not confirmed by another sample; [ ] = dose if it differs, or a comment. Most compounds without a hit are left out; they make up all but 9.2% or so of the library. Unless noted, the call rests on the fitted dose curve; in most records, active means well fitted inhibition curve with a large enough effect (not every such curve was filed as active); inconclusive means small, poorly fitted or top-dose-only effect, or another doubt; inactive means no such curve, though single readings can be large or run the other way. Potency means the concentration at half of the fitted maximal effect.

SMILES | HPGD block | LMNA splice mod | JMJD2E inh | HttQ103 aggreg | HTT cytoprotect | ALDH1A1 block
COC(=O)c1ccc(/C=C(\C#N)c2ccccn2)cc1 | · | · | ? | -1.3% | -40.3% | ?
COc1cc(NC(=O)c2cnc3c(-c4ccc(F)cc4)c(C)nn3c2C)cc(OC)c1 | · | 12.5%[46 µM] | · | · | · | ·
Cn1c(=O)c2c(nc(NCCNc3nc4c(c(=O)n(C)c(=O)n4C)n3C)n2C)n(C)c1=O | -2.2% | · | · | · | 7.3%[10 µM] | 12.8%[13.5 µM]
O=C(OCc1ccco1)c1ccc(S(=O)(=O)N2CCCCC2)cc1 | -16.3% | -6.5% | -3.1% | -1.9% | -4.0% | 28.2µM*
CNC(=S)N1N=C(c2ccc(C)cc2)CC1c1ccc(N(C)C)cc1 (stereo not given) | · | · | -5.5% | 18.3% | · | 25.1µM*
N#C/C(=C(/O)c1ccc(-c2cccc([N+](=O)[O-])c2)o1)c1nc2ccccc2s1 | · | · | -0.4% | 11.2µM* | -136.4% | ?
COc1ccc(C(=O)COC(=O)CNC(=O)C2CCCCC2)c(OC)c1 | 25.1µM* | 16.7% | -5.3% | 1.9%[9.22 µM] | 9.8% | ?
O=C(CCN1CCN(c2ccccc2)CC1)N/N=C/c1ccccc1O | · | ? | 28.2µM* | 12.6µM* | -130.5% | 1.1%
Cc1ccc(N(CC(=O)NCCSc2ccccn2)S(C)(=O)=O)cc1 | · | ? | -12.5% | 3.0%[9.22 µM] | -0.3%[10 µM] | ?
c1cnc2ccc3ncccc3c2c1 | · | · | 17.8µM* | -9.3%[9.22 µM] | 29.9%[10 µM] | ·
COc1ccc(C(=O)/C=C(\N)C(F)(F)F)c(O)c1 | -14.3% | 7.6% | -0.5% | 5.1% | 14.0% | 8.91µM*
CN1CCCN(Cc2nc(-c3cccc(C(F)(F)F)c3)no2)CC1 | · | · | -5.8% | -1.7% | -53.7% | -7.7%
Cc1nnc2c(N3CCN(c4ccccc4F)CC3)nc3ccccc3n12 | · | -2.9%[46 µM] | · | · | · | ·
Clc1cccc(CN2CCC(Cc3ccccc3)CC2)c1 | · | ? | ? | ? | -86.4% | 20µM*
O=[N+]([O-])c1c(Cl)cccc1-c1c[nH]cc1Cl | · | · | · | -17.7% | -28.1% | ·
O=C(N/C=C\n1cnc2cc(C(F)(F)F)ccc21)c1ccc([N+](=O)[O-])cc1 | · | · | 5.2% | 11.9%[9.22 µM] | 5.9%[10 µM] | -0.9%
COc1cccc(-n2cc(C(=O)NCc3ccccc3OC)c3ccccc3c2=O)c1 | · | -2.3%[46 µM] | · | · | · | ·
COc1c2c(nc3ccccc13)O[C@@H]([C@@](C)(O)CO)C2 | · | · | · | · | 0.2%[1.9 µM] | ·
O=C1c2ccccc2C(=O)N1CCCCN1CCN(CCCCN2C(=O)c3ccccc3C2=O)CC1 | · | · | · | · | -6.1%[10 µM] | ·
COc1ccc(NS(=O)(=O)c2ccc(N3CCCC3)c(NC(=S)Nc3cccc(C)c3C)c2)cc1 | 12.6µM* | ? | -4.1% | 13.2% | 11.9%[10 µM] | 8.91µM*
S=c1nc[nH]c2c1sc1nc(N3CCOCC3)c3c(c12)CCCC3 | · | ? | -85.6% | 13.6% | -71.2% | 1.41µM*
CC(=O)Nc1ccc(NC(=O)CSc2nnc(-c3ccco3)n2Cc2ccco2)cc1 | -9.7% | -8.7% | -1.8% | 28.8% | -25.4% | 20µM*
Cc1cc(Nc2cc(F)ccc2C)n2ncnc2n1 | -19.3% | -9.4% | -4.9% | 1.1% | 6.4% | -15.7%
CNC(=O)N(O)C1N(/N=C/c2cccnc2)C(=S)SC1(C)C (stereo not given) | · | · | -5.7% | 23.6%[9.22 µM] | 17.6%[10 µM] | ·
C=CCOC(=O)C1=C[C@H](C2CC2)[C@@H](CCCO)[C@H](OCC)O1 | · | · | -6.3% | -21.4%[9.22 µM] | 6.1%[10 µM] | 28.2µM*
SMILES | HPGD block | LMNA splice mod | JMJD2E inh | HttQ103 aggreg | HTT cytoprotect | ALDH1A1 block
O=C(O)c1cc2c(ccc3ccccc32)o1 | ? | 9.0% | ? | 17.8µM* | -36.0% | -2.3%
Cc1cc(C(=O)OCC(=O)N2CC(C)OC(C)C2)ccc1[N+](=O)[O-] (stereo not given) | · | -5.1%[46 µM] | -4.0% | 11.4% | 7.2%[10 µM] | ?
COc1ccc(NC(=O)c2ccc(-c3ccc([N+](=O)[O-])cc3)o2)cc1 | · | ? | -20.3% | 19.5% | -46.3% | 2.24µM*
O=C1CC(c2ccccc2)N1c1ccccc1 (stereo not given) | -9.8% | 2.9% | 9.7% | 0.3% | 9.5% | -3.4%
Cc1ccc(/C=N/NC(=O)Cc2cccs2)o1 | -21.2% | -11.9% | -3.9% | -14.6% | 12.7%[10 µM] | 12.6µM*
CC(=O)[C@H]1[C@H]2[C@H](C(=O)[C@@H]3OC[C@H]2O3)[C@@H]2c3ccccc3C=CN12 | · | · | · | · | -28.1% | ·
COc1cccc(/C=N/NC(=O)CNC(=O)CCc2ccccc2)c1O | · | · | 3.98µM* | -21.5%[9.22 µM] | -33.1%[10 µM] | ·
COC(=O)c1ccc(COc2ccc(/C=C(\C#N)c3nc4ccccc4[nH]3)cc2OC)o1 | ? | -8.5%[0.0737 µM] | 22.4µM* | 3.2% | -13.7% | -6.3%
CCCOC(=O)COC(=O)c1ccccc1NC(=O)c1ccccc1 | -21.5% | 1.0% | ? | 19.1% | 8.8%[10 µM] | ?
O=C(c1ccccc1)c1ccc(OCCn2cnc3ccccc3c2=O)cc1 | 4.47µM* | 11.4% | -7.0% | ? | -22.9% | ?
CC(=O)c1sc(NC(=O)c2ccco2)nc1-c1ccccc1 | 11.2µM* | -7.6% | 2.8% | -11.5% | 20.4% | 1.8%
COc1ccc(N2C(=O)CC(Sc3nc4ccccc4s3)C2=O)cc1OC (stereo not given) | · | ? | -21.9% | 15.8%[9.22 µM] | 3.4%[10 µM] | 3.55µM*
C/C=C/OC(=O)NC(c1ccccc1)[C@@]1(C(=O)OC)CCCC1=O (stereo not given in full) | · | · | · | · | -12.2%[10 µM] | 5.8%[13.5 µM]
Cc1ccc(NC(=O)CSc2nc3ncccc3[nH]2)cc1F | · | 6.2%[46 µM] | · | · | · | ·
COc1ccc(-n2c(Cc3cccn3C)nnc2SCC(=O)Nc2ccc(F)cc2F)cc1 | -12.4% | -2.2% | -10.9% | 28.6% | -3.7% | 10µM*
CCN1C(=O)[C@H]2[C@H]3[C@H](O)[C@H](O)C/C(=N/OC/C=C(\C)CCC=C(C)C)[C@H]3CC[C@@H]2C1=O | · | · | · | · | ? | 0.8%[13.5 µM]
CCc1c(C)nc2ncnn2c1NCCc1ccc(Cl)cc1 | · | ? | 2.4% | -18.8%[9.22 µM] | 10.4%[10 µM] | ?
CN(C)CCN1C(=O)C(O)=C(C(=O)c2cc3ccccc3o2)C1c1ccc(N(C)C)cc1 (stereo not given) | -11.6% | -17.1% | -6.5% | -25.8% | -6.7% | 28.2µM*
COCc1nnc(NC(=O)c2sc3ccccc3c2Cl)s1 | 31.6µM* | -10.3% | -0.6% | 21.5% | -69.2% | ?
Cc1cc(C(=O)COC(=O)CC2Sc3ccccc3NC2=O)c(C)n1-c1ccc(Br)cc1 (stereo not given) | -13.4% | 14.8% | 2.7% | 1.0% | 3.3%[10 µM] | 11.9µM*
COc1cc(/C=C/C(=O)c2ccc(C)cc2)ccc1OCC#N | -27.8% | ? | -2.7% | 6.4% | -13.5%[10 µM] | 12.6µM*
